# Target: AMP-activated protein kinase, AMPK (Homo sapiens) (UniProt P54646+O43741+P54619+Q9UGJ0+Q9Y478+Q13131+Q9UGI9)
# Test: AMP-dependent Kinase enzyme assay. An in vitro enzyme assay that detects ADP turnover that is directly proportional to AMPK activity. This uses naive AMPK that is activated during the assay with MK-8722
# Format: functional
# Set-up: scale not given: direction of the effect not stated beside the values
# Details: 30 µM
row,Structure (SMILES),Percent Effect
1,Cc1ccc(N(CCC#N)C(=O)CCc2cscn2)cc1C,-7.79%
2,COCC(=O)N1CCC(c2c(C(=O)N(C)C)sc3ncccc23)C1 (stereo unspecified),1.82%
3,CC1CN(c2ncnc3c2cnn3C)CCN1c1nccs1 (stereo unspecified),11.2%
4,Cc1csc(CCNC(=O)N2CCC(C(N)=O)CC2)n1,-10.8%
5,CCC(C)c1csc(NC(=O)Cc2csc(-c3nnc[nH]3)n2)n1 (stereo unspecified),10.5%
6,Cc1nc(OCC(=O)N2CCCC2)cc(-n2cccn2)n1,3.39%
7,N#Cc1c(C2CC2)cc(-c2ccc(F)c(F)c2)nc1N,10.4%
8,Cc1cc(C)c(C#N)c(N2CCC3(CCCN(CCO)C3=O)C2)n1 (stereo unspecified),8.35%
9,CC(C)OCCN1CCC(Nc2ncccn2)CC1,-1.19%
10,CC(C)(CN1CCC2(CCOCC2)CC1)N1CCOCC1,-0.161%
11,Cc1ccncc1CN1CCOCC1c1[nH]ncc1C (stereo unspecified),17%
12,CCc1nc(NC(=O)Cc2csc(-c3nnc[nH]3)n2)sc1C,3.13%
13,CN(CC(=O)NCC(F)(F)F)Cc1cccc2c1OCCO2,3.65%
14,CN(Cc1noc(-c2ccccc2)n1)C(=O)CSc1nnc(N)s1,1.22%
15,CC(C)(C)c1ccc(C(=O)NCCCNC(=O)c2cnccn2)cc1,8.31%
16,Cc1nnc(CCNC(=O)Nc2ccc(S(C)(=O)=O)cc2)[nH]1,6.21%
17,CCSc1ncc(CN2CCN(c3ccc(C#N)cc3)C(=O)C2)cn1,2.89%
18,Cc1cc(N2CCC(n3cc(CN4CCSCC4)nn3)CC2)ccn1,2.21%
19,O=C(CCn1cncn1)NCCOc1cccc(Cl)c1,-7.83%
20,Cc1nc(CN2CCCCC2Cn2cccn2)nc2ccccc12 (stereo unspecified),0.0601%
21,OCCc1ncnn1Cc1cccc(Cl)c1,32.2%

# Source: ChEMBL document CHEMBL3988442, “University of Dundee, Small-Polar-MMV Screening Library” (2021)
